{
  "source": "PubChem BioAssay (NCATS)",
  "note": "Records with an inconclusive call do not appear. Where a call stands in place of a potency, no number is given. The source made the active and inactive calls. Unless noted, calls follow the shape of the dose curve; as a rule, active = well fitted activation curve with a large enough effect in the main read-out, with a control signal flat (not every such curve was filed as active); inconclusive = small, poorly fitted or top-dose-only effect, or effect the other way, or a change in a side signal; inactive = flat fitted curve, though single readings scatter.",
  "data": [
    {"target": "3',5'-cyclic-AMP phosphodiesterase 4B (Homo sapiens) (UniProt Q07343)", "sequence (Q07343 whole entry, looked up)": "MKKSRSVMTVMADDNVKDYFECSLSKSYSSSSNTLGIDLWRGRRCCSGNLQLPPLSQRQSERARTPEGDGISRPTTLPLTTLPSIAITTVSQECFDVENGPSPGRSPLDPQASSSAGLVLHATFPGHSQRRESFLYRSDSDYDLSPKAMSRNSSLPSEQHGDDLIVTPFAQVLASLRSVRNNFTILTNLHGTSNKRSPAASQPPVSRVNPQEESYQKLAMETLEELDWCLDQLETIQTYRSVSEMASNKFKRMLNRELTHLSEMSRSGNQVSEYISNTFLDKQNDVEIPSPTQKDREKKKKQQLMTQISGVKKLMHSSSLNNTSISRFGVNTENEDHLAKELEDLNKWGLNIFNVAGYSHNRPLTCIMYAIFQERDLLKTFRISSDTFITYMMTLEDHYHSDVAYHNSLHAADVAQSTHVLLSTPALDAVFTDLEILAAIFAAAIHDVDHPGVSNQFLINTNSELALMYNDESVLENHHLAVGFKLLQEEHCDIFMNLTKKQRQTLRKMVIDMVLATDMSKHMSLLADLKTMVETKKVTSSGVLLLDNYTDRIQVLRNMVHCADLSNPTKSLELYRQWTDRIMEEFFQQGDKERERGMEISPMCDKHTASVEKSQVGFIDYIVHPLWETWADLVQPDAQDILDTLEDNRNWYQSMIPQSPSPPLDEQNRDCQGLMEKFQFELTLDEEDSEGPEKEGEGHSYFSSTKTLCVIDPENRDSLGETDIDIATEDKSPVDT", "assay": "qHTS Assay for Inhibitors of PDE-IV (AID 607)", "conditions": "HEK293 ACTOne CNG channel cells, membrane potential fluorescence; series mostly up to 22.9 µM", "in_short": "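Cell-based read-out of cAMP via a modified cyclic nucleotide-gated channel and membrane potential dye (535/590 nm) in HEK293 cells expressing PDE4 endogenously. Compounds tested up to 22.9 uM final; 100 uM RO 20-1724 reference.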", "values": [
      {"smiles": "O=C(Oc1ccc([N+](=O)[O-])cc1)N1CCC(N2CCCCC2)CC1", "outcome": "inactive"},
      {"smiles": "CCCc1cc2c(n1Cc1ccco1)C(C)C1CN(C(=O)c3ccccc3)C(C)(C(=O)OC)C21", "note": "(configuration not stated)", "outcome": "inactive"},
      {"smiles": "C[C@@H]1O[C@@H](O[C@H]2C[C@@H](O)[C@]3(CO)[C@@H]4[C@@H](O)C[C@]5(C)[C@H](C6=CC(=O)OC6)CC[C@@]5(O)[C@H]4CC[C@@]3(O)C2)[C@H](O)[C@H](O)[C@@H]1O", "outcome": "inactive"},
      {"smiles": "COC(=O)[C@@]1(Cc2ccc(F)cc2)[C@H]2c3cc(C(=O)N(C)C)[nH]c3C[C@H]2CN1C(=O)c1ccccc1", "outcome": "inactive"},
      {"smiles": "COC(=O)[C@@H]1C[C@H]1[C@@H](NP(=O)(c1ccccc1)c1ccccc1)c1ccccc1", "outcome": "inactive"},
      {"smiles": "CNC(=O)[C@H]1C[C@@H]1[C@H](NP(=O)(c1ccccc1)c1ccccc1)c1ccccc1", "outcome": "inactive"},
      {"smiles": "O=C1C[C@@H]2OCC=C3CN4CC[C@]56c7ccccc7N1[C@H]5[C@@H]2[C@H]3C[C@@H]46", "outcome": "inactive"},
      {"smiles": "CCCc1cc2c(n1Cc1cccc(Cl)c1)C(C)C1CN(C(=O)c3ccccc3)C(C)(C(=O)OC)C21", "note": "(configuration not stated)", "outcome": "inactive"},
      {"smiles": "COC(=O)C1(C)C=C2C(=C(C)C(=O)C2C)CN1", "note": "(configuration not stated)", "outcome": "inactive"},
      {"smiles": "COC(=O)[C@@]1(Cc2ccccc2)[C@H]2c3cc(C(=O)N(C)C)[nH]c3C[C@H]2CN1C(=O)c1ccccc1", "outcome": "inactive"},
      {"smiles": "O=C(O)[C@H]1C[C@@H]1[C@H](NP(=O)(c1ccccc1)c1ccccc1)c1ccccc1", "outcome": "inactive"},
      {"smiles": "COC(=O)[C@@H]1C[C@@H]1[C@@H](NP(=O)(c1ccccc1)c1ccccc1)c1ccccc1", "outcome": "inactive"},
      {"smiles": "COC(=O)[C@@]1(Cc2ccccc2)[C@H]2c3cc(C(=O)N(C)C)n(C)c3C[C@H]2CN1C(=O)c1ccccc1", "outcome": "inactive"},
      {"smiles": "CNC(=O)[C@@H]1C[C@H]1[C@@H](NP(=O)(c1ccccc1)c1ccccc1)c1ccccc1", "outcome": "inactive"}
    ]},
    {"target": "Cytochrome P450 2C9 (Homo sapiens) (UniProt P11712)", "sequence (P11712 whole entry, looked up)": "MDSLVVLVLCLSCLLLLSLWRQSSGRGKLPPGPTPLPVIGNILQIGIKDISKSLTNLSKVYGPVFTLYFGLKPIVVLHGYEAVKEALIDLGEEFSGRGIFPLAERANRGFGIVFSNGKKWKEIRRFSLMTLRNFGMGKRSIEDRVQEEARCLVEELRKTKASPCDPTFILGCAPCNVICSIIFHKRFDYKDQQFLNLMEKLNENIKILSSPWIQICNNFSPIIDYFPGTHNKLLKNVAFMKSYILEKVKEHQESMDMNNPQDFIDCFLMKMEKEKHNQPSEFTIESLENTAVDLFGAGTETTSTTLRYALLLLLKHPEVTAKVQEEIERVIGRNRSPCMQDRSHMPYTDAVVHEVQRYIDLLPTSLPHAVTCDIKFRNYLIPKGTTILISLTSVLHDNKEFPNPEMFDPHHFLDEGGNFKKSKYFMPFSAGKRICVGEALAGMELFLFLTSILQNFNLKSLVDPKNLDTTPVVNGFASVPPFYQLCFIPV", "assay": "qHTS Assay for Inhibitors and Substrates of Cytochrome P450 2C9 (AID 883; active = well fitted inhibition curve with a large enough effect; also: nearly all actives have a fitted effect of over 60% in size; also: potency is read from the fitted curve at half-maximal effect)", "conditions": "recombinant CYP2C9, luciferin-H luminescence, 60 min; series mostly up to 57.1 µM", "in_short": "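Turnover of Luciferin-H (100uM, KM) by 10nM human CYP2C9 was measured over 60 min at 37C with NADPH regeneration; inhibitors and some substrates reduce luminescence. Data normalized to sulphaphenazole 57uM.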", "values": [
      {"smiles": "CCN1C[C@@]2(COC)[C@H](O)C[C@H](OC)[C@@]34[C@@H]5C[C@@]6(O)[C@H](OC(=O)c7ccccc7)[C@H]5[C@@](OC(C)=O)([C@H]([C@@H](OC)[C@H]23)[C@H]14)[C@H](O)[C@@H]6OC", "Potency": "inactive"},
      {"smiles": "CCCc1cc2c(n1Cc1cccc(Cl)c1)C(C)C1CN(C(=O)c3ccccc3)C(C)(C(=O)OC)C21", "note": "(configuration not stated)", "Potency": "5.01 µM (active)"},
      {"smiles": "C=C(CC1(C(C)NP(=O)(c2ccccc2)c2ccccc2)CC1)c1ccccc1", "note": "(configuration not stated)", "Potency": "7.94 µM (active)"}
    ]}
  ]
}
